Results as given in PubChem BioAssay (NCATS).
Records with an inconclusive call do not appear. Unmarked numbers belong to inactive results. The call rests on the fitted dose curve; in most records, active means well fitted activation curve with a large enough effect; inconclusive means small, poorly fitted or top-dose-only effect; inactive means flat fitted curve, though single readings scatter. Where a SMILES comes first, the peptide text is derived from it. [ ]: non-standard residue; d: D form. ξ: configuration not given here. ξLac(3-iPr) = CC(C)CC(O)C(=O)O; NMeV = CN[CH](C(=O)O)C(C)C; βAla = NCCC(=O)O

assay: Primary redox qHTS assay for identification of artifact compounds. (AID 1845223); details: Amplex Red/HRP redox cycling with DTT, fluorescence; series mostly up to 53.8 µM; redox activity (% of DA3003): at the top concentration
From the text: PI: Alexander Tropsha Ph.D.
UNC Eshelman School of Pharmacy
University of North Carolina, Chapel Hill, North Carolina
Hits from high-throughput screening (HTS) of chemical libraries are often false positives due to their interference with the assay detection technology. In response to this problem, we generated the largest publicly available library of chemical liabilities and developed a free webtool to predict HTS artifacts, both of which are described herein. More specifically, we generated, curated, and integrated HTS datasets for thiol reactivity, redox activity, and luciferase (firefly and nano) activity. Using these curated datasets, we developed and validated several Quantitative Structure-Interference Relationship (QSIR) models to predict nuisance behavior. […] These models were employed for virtual profiling of the National Center for Advancing Translational Science's (NCATS) in-house library, and 256 compounds for each assay were selected for the experimental validation of nuisance behavior. The BA for these external predictions ranged from 58 to 78% for compounds within the applicability domains of the models. […] The models developed in this study, along with aggregation models previously developed by our group (SCAM Detective) were implemented in "Liability Predictor," an online tool which may be used as part of chemical library design or for triaging HTS hits. Both the models and the curated datasets are publicly available at https://liability.mml.unc.edu/.
SEQUENCE No. (e.g., 1, 2, 3, etc.); […] (e.g., Cells, Incubation, Reagent, etc.); VALUE; DESCRIPTION.
1; Reagent; 3 uL; Amplex Red and HRP mixture.
2; Compounds and control; 16 nL; Kalypsis pin tool (Wako USA) equipped with a 1536-well pin head. […]
6; Detection; Fluorescence, ViewLux microplate reader, 525 nm excitation, 598 nm emission.
NOTES (numbers refer to Sequence numbers above)
1. 3 uL of a mixture containing Amplex Red (25 uM final concentration) and horseradish peroxidase (HRP; 250 mU/mL final concentration) in assay buffer (HBSS) was dispensed into all wells of a 1536-well assay plate (solid-bottom black plate; Greiner Bio One, Monroe, NC).
2. A Wako Pin-tool (Wako Automation, Richmond, VA) was used to transfer 16 nL of compounds (consisting of 7-plates in qHTS format, final concentration range 18.3 nM to 114 uM) or control DA3003 (final concentration range 1.22 nM to 40 uM).
3. 15 min. incubation at room temperature protected from light.
4. 1 uL of DTT (prepared fresh; final concentration 250 uM) was dispensed for a final assay volume of 4 uL.
5. Plates were centrifuged (121xg, 15 seconds) and incubated for 30 minutes at room temperature protected from light.
6. Samples were read for fluorescence (Ex/Em = 525(20)/598(25) nm) on a ViewLux CCD imager (PerkinElmer). Data were normalized to DMSO (0% activity) and DA3003 (10 uM final concentration; 100% activity) and the resulting percent inhibition data were fitted to a 4-parameter Hill equation using NCATS in-house software.

| Structure (SMILES) | redox activity (% of DA3003) |
| --- | --- |
| Cc1[nH]c2ccccc2c1CCNC(=O)c1ccccc1F | -5.68% |
| COc1ccc(Cl)c(Nc2nc3ccccc3nc2NS(=O)(=O)c2cccc(NC(=O)C(C)(C)N)c2)c1 | 18% |
| N#Cc1ccc(C(=O)N2CCC3(CC2)N=C(N)c2c(F)ccc(F)c2N3)cn1 | 10.2% |
| CCOC(=O)Nc1cc(-c2ccc(C)c(NS(C)(=O)=O)c2)nn2c(C)nnc12 | 5.01% |
| CC(O)(CC(=O)O)CC(=O)OCc1ccc(O[C@@H]2O[C@H](CO)[C@@H](O)[C@H](O)[C@H]2O)cc1 (stereo not given in full) | -15.7% [at 25.6 µM] |
| CC(=O)OC1C(c2ccccc2)CCC(c2ccccc2)C1OC(C)=O (stereo not given) | -0.217% |
| CCc1c(C)nc2c(-c3cnn(-c4cc(CO)ccn4)c3)c[nH]n2c1=O | -3.08% |
| CC(C)c1cc(C(=O)N2CC[C@@H](NC(=O)C3CC3)C2)n[nH]1 | -2.66% |
| OC1CCC(Nc2ncc3nc(Nc4c(F)cc(F)cc4F)n([C@H]4CCOC4)c3n2)CC1 (stereo not given in full) | -2.9% |
| CC1(C)CCC2(C(=O)OC3OC(CO)C(O)C(O)C3O)CCC3(C)C(=CCC4C5(C)CCC(OC6OC(C(=O)O)C(OC7OC(CO)C(O)C(O)C7O)C(OC7OC(CO)C(O)C(O)C7O)C6O)C(C)(C)C5CCC43C)C2C1 (stereo not given) | 10.6% [at 11.5 µM] |
| COc1ccc2[nH]c3c(-c4cccc5ccccc45)nccc3c2c1 | -2.28% |
| C[C@H](Nc1ncnc2nc[nH]c12)c1cc2ccc(F)cc2nc1-c1ccccn1 | 2.98% |
| CC(C)CC1OC(=O)C2CCCN2C(=O)CCNC(=O)C(Cc2ccccc2)NC(=O)C(C(C)C)N(C)C(=O)C(C(C)C)N(C)C1=O (stereo not given) (cyclo([ξLac(3-iPr)][NMeV][NMeV]F[βAla]P); configuration not given here) | 19.2% [at 25.6 µM] |
| CC(C)CCC[C@@H](C)[C@H]1CC[C@H]2[C@@H]3CC(=O)[C@H]4C[C@@H](O)CC[C@]4(C)[C@H]3CC[C@]12C | 1.76% |
| COc1cc2ncnc(Nc3ccc(F)c(Cl)c3)c2cc1NC(=O)/C=C/CN1CCCCC1 | 16.5% |
| CC1(C)CC2C=C(C(=O)O)C3COC(=O)C(O)(CO)C23C1 (stereo not given) | -5.97% |
| C=C[C@H]1[C@H](O[C@@H]2O[C@H](CO)[C@@H](O)[C@H](O)[C@H]2O)OC=C(C(=O)OC)[C@H]1C[C@@H]1c2cc(O)c(O)cc2CCN1C(C)=O | -4.12% [at 25.6 µM] |
| O=C(/C=C\n1cnc(-c2cc(C(F)(F)F)cc(C(F)(F)F)c2)n1)N1CC(F)(F)C1 | -3.76% |
| C=CC(C)(C)C12C=C(OC)C(=O)N3C(C(C)C)C(=O)NC31N(OC)c1ccccc12 (stereo not given) | 13.8% [at 25.6 µM] |
| CCC(C)C(=O)OC1CC(O)C23C4OCC5(C(O)CC2C1(C)C(O)O4)C3C(=O)CC1(C)C(c2ccoc2)CC2OC215 (stereo not given) | 15.9% [at 25.6 µM] |

| Structure (SMILES) | redox activity (% of DA3003) |
| --- | --- |
| COc1cc(Nc2nc3ccccc3nc2NS(=O)(=O)c2ccc(NC(=O)c3ccc(OC)c(C)c3)cc2)cc(OC)c1 | -7.11% |
| COc1cccc(-c2cc(NCc3ccc4c(c3)OCO4)nc(N)n2)c1 | -2.64% |
| O=S(=O)(NC1CCC(c2cc(F)ccc2F)(S(=O)(=O)c2ccc(Cl)cc2)CC1)C(F)(F)F (stereo not given) | -2.42% |
| COc1ccc([C@H]2CNC(=O)C2)cc1OC1CCCC1 | -6.82% |
| COC(=O)[C@@]1(c2ccc(C)cc2)C[C@H]1CN1CCC(O)(c2ccccc2)CC1 | 8.08% |
| O=C(O)c1cc2cccc([N+](=O)[O-])c2[nH]1 | -1.48% |
| COc1ncc2cc(C(=O)Nc3cc(C(=O)NCc4cccc(Cl)c4)ccc3Cl)c(=O)[nH]c2n1 | -9.23% |
| C/C=C(\C)C(=O)O[C@@H]1CC2[C@@H](CC=C3C[C@@H](O[C@H]4C[C@H](OC)[C@H](O[C@H]5C[C@H](OC)[C@H](O[C@@H]6O[C@H](C)[C@@H](O[C@H]7C[C@H](OC)[C@H](O[C@@H]8O[C@H](CO)[C@@H](O)[C@H](O)[C@H]8O)[C@@H](C)O7)[C@H](OC)[C@H]6O)[C@@H](C)O5)[C@@H](C)O4)CC[C@@]32C)[C@@]2(O)CC[C@H](C(C)=O)[C@@]12C (stereo not given in full) | -4.24% [at 11.5 µM] |
| Cc1cc(C(=O)N2CCCCc3ccccc32)ccc1CNC(=O)N1CCC[C@H]1C(=O)N(C)C | 11.3% |
| O=C(OCC1=CC(O)C2C=CO[C@@H](O[C@@H]3O[C@H](CO)[C@@H](O)[C@H](O)[C@H]3O)C12)c1ccccc1 (stereo not given in full) | -4.9% [at 25.6 µM] |
| COc1cc([C@H]2c3cc(O)c(OC)cc3C[C@@H](CO[C@@H]3O[C@H](CO)[C@@H](O)[C@H](O)[C@H]3O)[C@@H]2CO)ccc1O | -11.5% [at 25.6 µM] |
| C=C1[C@@H]2CC[C@@H]3[C@@](CCC4C(C(=O)O)(C(=O)O)C[C@@H](O[C@@H]5O[C@H](CO)[C@@H](O)[C@H](O)[C@H]5OC(=O)CC(C)C)C[C@]43C)(C2)[C@H]1O (stereo not given in full) | -17% [at 25.6 µM] |
| C[C@@H]1C(=O)O[C@H]2[C@H](O)C34[C@H]5C[C@@H](C(C)(C)C)C36[C@@H](OC(=O)[C@@H]6O)O[C@@]4(C(=O)O5)[C@@]12O (stereo not given in full) | -0.157% [at 25.6 µM] |
| Cc1oc2ccccc2c1CNC(=O)NCc1cccs1 | -2.65% |
| COc1c2c(c(C)c3c1C(=O)OC3)OC1(C)CC(O)C(C(C)(C)O)C(C)(CCC(=O)O)C1C2 (stereo not given) | -11.4% [at 25.6 µM] |
| O=C1OCC(c2ccccc2)=C1Cc1ccccc1 | -18.3% |
| CCOc1ccc2nc(SCCN3CCOCC3)[nH]c2c1 | -0.0239% |
| COC(=O)C1=CO[C@@H](O[C@@H]2O[C@H](CO)[C@@H](O)[C@H](O)[C@H]2O)[C@@H]2C(COC(C)=O)=C[C@H](O)[C@H]12 | -18% [at 25.6 µM] |
| C=C1C(OC(C)=O)CCC2(C)CC3(OC)OC(=O)C(C)=C3CC12 (stereo not given) | 1.03% |
| CCCCc1nc2cc(/C=C/C(=O)NO)ccc2n1CCN(CC)CC | -7.85% |
